SRC1 inh: inhibitors of human steroid receptor coactivator 1 (SRC1). 360,000 compounds, 0.12% hits. HEK293 GAL4-SRC1 luciferase reporter, luminescence. inhibition, % at 3.6 µM. AID 588354. Q15788;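 active means inhibition above the campaign mean plus 3 SD, with each screening campaign given its own cutoff, cut at about 60% in these data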;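 further: 0% = DMSO treated cells and 100% = gossypol at 36 µM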
NCOA3 inh: inhibitors of human steroid receptor coactivator 3 (SRC3); HEK293 GAL4-SRC3 luciferase reporter, luminescence; AID 588352; inhibition, % at 3.6 µM; 360,000 compounds, 0.17% hits;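 active means inhibition above a per-campaign cutoff, the mean of all compounds plus 3 SD, cut at about 60% in these data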;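 further: 0% = DMSO-treated cells and 100% = gossypol-treated cells at 36 µM; higher means less SRC3-driven luciferase light from the GAL4 reporter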
NCOA2 inhibitor: inhibits human steroid receptor coactivator 2 | Q15596 | HEK293 GAL4-SRC2 luciferase reporter, luminescence | inhibition, % at 9 µM | 370,000 compounds, 0.17% hits;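 active means inhibition above the mean inhibition of all tested compounds plus 3 SD, set per campaign, cut at about 52% in these data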;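 further: 0% = DMSO treated cells and 100% = cells given Gossypol at 36 µM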
NR5A2 inv ag: inverse agonists of human LRH-1 (NR5A2). inhibition, % at 3.6 µM. O00482. HEK293T StAR-luciferase reporter, LRH-1 transfected, 24 h. 360,000 compounds, 0.13% hits;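 active means inhibition above the mean inhibition of all tested compounds plus 3 SD, cut at about 73% in these data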;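 further: 0% = DMSO wells and 100% = reporter-only cells lacking LRH-1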
Target sequence (O00482 whole entry, looked up): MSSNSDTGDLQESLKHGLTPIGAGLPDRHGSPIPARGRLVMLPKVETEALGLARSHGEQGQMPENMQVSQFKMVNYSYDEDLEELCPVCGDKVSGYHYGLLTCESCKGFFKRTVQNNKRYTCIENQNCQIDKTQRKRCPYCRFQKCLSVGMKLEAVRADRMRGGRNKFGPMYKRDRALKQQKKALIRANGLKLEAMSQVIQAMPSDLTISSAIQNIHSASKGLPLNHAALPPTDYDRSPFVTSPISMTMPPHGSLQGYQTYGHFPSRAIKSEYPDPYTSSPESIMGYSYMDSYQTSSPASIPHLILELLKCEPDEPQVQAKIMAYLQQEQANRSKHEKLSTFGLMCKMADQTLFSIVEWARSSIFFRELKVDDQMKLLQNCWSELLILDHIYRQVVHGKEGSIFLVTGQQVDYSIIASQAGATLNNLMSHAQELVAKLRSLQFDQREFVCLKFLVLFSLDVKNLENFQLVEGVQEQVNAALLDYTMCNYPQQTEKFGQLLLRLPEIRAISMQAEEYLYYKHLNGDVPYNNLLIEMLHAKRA
Efflux pump mplx: inhibitors of Candida antifungal efflux pumps expressed in yeast. S. cerevisiae Candida pump triplex, Nile Red efflux. inhibition, % at 10 µM. 330,000 compounds, 0.44% hits. AID 485275;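 active means plate passing quality check with inhibition over a set limit, or well fluorescence over plate mean plus 4 SD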;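 further: Nile Red retained in pooled yeast measured as flow cytometry median fluorescence; 0% = buffer negative control and 100% = Enniatin B positive control; higher means more Nile Red kept so more efflux inhibition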
COUP-TFII inh: inhibitors of human COUP-TFII (NR2F2) | P24468 | HEK293T NGFI-A luciferase reporter, luminescence | inhibition, % at 8.6 µM | 370,000 compounds, 0.7% hits;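 active means inhibition above a per-plate cutoff, mean inhibition of test wells between control levels plus 3 SD, cut at about 38% in these data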;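 further: cells cotransfected with COUP-TFII expression vector driving the NGFI-A reporter; 0% = median of COUP-TF2 test wells and 100% = reporter-only cells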
Gal4-VP16 ctr: VP16 inhibition counter-screen for COUP-TFII; 2,500 compounds, 25% hits; inhibition, % at 8.5 µM; HEK293 Gal4-VP16 luciferase reporter, luminescence; AID 687007; shares compounds with COUP-TFII inh; in the data active means inhibition above about 13%
NR2F2 inh conf: COUP-TFII (NR2F2) inhibition, confirmation assay; HEK293 NGFI-A luciferase reporter, luminescence; 2,500 compounds, 45% hits; inhibition, % at 8.5 µM; shares compounds with COUP-TFII inh;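 active means mean inhibition over three repeats above a set limit taken from the earlier primary screen, cut at about 38% in these data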;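 further: 100% = cells given the luciferase reporter alone without the COUP-TF2 vector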
Numbers without * were called inactive; / = no result given. The list is not random: actives were taken first. Their share in the collection is about 1.2%.

SMILES | SRC1 inh | NCOA3 inh | NCOA2 inhibitor | NR5A2 inv ag | Efflux pump mplx | COUP-TFII inh | Gal4-VP16 ctr | NR2F2 inh conf
CC(CCN1CCC(C(O)(c2ccccc2)c2ccccc2)CC1)Oc1cccc(C(F)(F)F)c1 (centres undefined) | / | / | 7 | / | / | 16 | / | /
Cc1ccc(NC(=O)c2cc(S(=O)(=O)NCCC3=CCCCC3)ccc2F)cc1F | 22 | 27 | 21 | 28 | 0 | 40* | 2 | 40*
CC(C)c1ccc(NC2CCCN(C(=O)c3n[nH]c4c3CCC4)C2)cc1 (centres undefined) | 1 | -11 | 14 | 28 | 0 | 38* | -5 | 24
Cc1c(C(=O)N(Cc2ccccc2)C2CCS(=O)(=O)C2)oc2ccccc12 (centres undefined) | -2 | -2 | 0 | 1 | 0 | -8 | / | /
O=C(NC1CCN(Cc2ccccc2)CC1)c1cccc(S(=O)(=O)Nc2ccc(SC(F)F)cc2)c1 | 16 | -3 | 21 | 15 | 0 | 22 | / | /
COc1ccc2cc3c(N)nn(C(=O)c4ccc(F)cc4)c3nc2c1 | 60 | 49 | 31 | 20 | 0 | 34 | / | /
COC(=O)CNc1cc(S(=O)(=O)N2CCCCC2)ccc1Oc1ccc(C(=O)OC)cc1 | -64 | 0 | -3 | -5 | 0 | 8 | / | /
Cc1cc(S(=O)(=O)NCc2ccncc2)c(C)cc1Br | 11 | 26 | 20 | 42 | 0 | 61* | 7 | 56*
COc1cccc(CNc2nc3cc(-c4ccsc4)sc3c(=O)n2C)c1OC | 25 | -13 | 24 | 29 | / | 66* | 5 | 46*
O=C(Cc1ccc(Cl)cc1)Nc1ccncc1 | 6 | 21 | 18 | 33 | 0 | 40* | -3 | 8
O=C(CCl)Nc1ccc(C(=O)NCC2COc3ccccc3O2)cc1 (centres undefined) | / | / | 44 | / | / | 40* | 67* | 25
CCOC(=O)Cc1ccc(NC(=O)c2ccc(C(C)(C)C)cc2)cc1 | 3 | 9 | 78* | 29 | 0 | 58* | 46* | 53*
COc1ccc(/C=N/NC(=O)CNc2c(Br)cc(C)cc2Br)c(C(=O)O)c1OC | -27 | 4 | 4 | -9 | 0 | -3 | / | /
Cc1cc(S(=O)(=O)Nc2ccc(C(=O)NCC3(N(C)C)CCCCC3)cc2)ccc1F | 2 | -9 | -11 | -3 | 0 | -1 | / | /
O=C(COc1ncnc2ccccc12)NCCc1ccccc1 | -20 | 4 | -7 | -7 | 0 | -1 | / | /
C=C1C(=O)[C@]23C[C@H]1CCC2[C@@]1(C)C(C[C@@H]3O)[C@](C)(C(=O)OC)CC[C@@H]1OC(C)=O (some centres undefined) | 23 | 45 | 59* | 83* | / | 49* | 64* | 52*
CCOC(=O)C1=C(CS(=O)(=O)c2ccccc2)NC(=O)NC1c1cccc(OC)c1 (centres undefined) | -20 | 18 | 16 | 22 | 0 | -4 | / | /
C=Cc1ccc(Cn2c(C)c(C(=O)NCc3ccc(Cl)c(Cl)c3)sc2=O)cc1 | -1 | -8 | -54 | -5 | / | -10 | / | /
CC(C)(C)[C@H]1C=C(C(=O)Nc2ccccc2)O[C@@H](OCCCCO)C1 | 32 | 39 | 30 | 51 | 0 | 63* | -28 | 16
C=CC[n+]1c(-c2ccc(C)cc2)csc1Nc1ccc(NC(C)=O)cc1 | 26 | 37 | 84* | 38 | / | 52* | 83* | 81*
Cc1ccc(-c2onc(C)c2C)cc1S(=O)(=O)N1CCOc2ccccc21 | 0 | 24 | 28 | -3 | 0 | 59* | -3 | 16
COc1ccc(CCNc2c(C)c(C)nc3ncnn23)cc1 | 31 | 27 | 16 | 44 | 0 | 66* | -2 | 52*
COC(=O)[C@]12C[C@H](CC(=O)N3CCN(C(=O)C4CC4)CC3)C(=O)N(Cc3cccc4ccccc34)C1=C[C@H](COCc1ccccc1)O[C@@H]2C | / | / | 2 | / | / | 9 | / | /
Cc1ccccc1C(=O)NNC(=O)C(C)N1C(=O)c2ccccc2C1=O (centres undefined) | -9 | -12 | -4 | 19 | 0 | -12 | / | /

Source: PubChem (several laboratories)
